# Only some compounds are listed: those with a hit (about 8.3% of all), similar ones and a draw of the others.
# SW480 rerep: inducers of DNA re-replication in SW480 colon cancer cells. SW480 DNA re-replication, Hoechst DNA content imaging, 48 h. Potency, µM (series often up to 46.1 µM), inactives show at the top dose re-replication activation, usual class: activators. 1.8% of 340,000 active. AID 624297; further: potency means the concentration at half of the fitted maximal effect; % of control where 0% means no effect; nearly all actives have a fitted effect of over 55% in size
#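 Compounds, transferred as 23 nL by pin tool, were incubated with cells for 48 hr; DNA content per nucleus was then quantified by Hoechst staining and fluorescence plate imaging.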
# Giardia kill: kills Giardia lamblia; Giardia lamblia trophozoite viability; activity change, % at 7.66 µM, hits read low; 0.15% of 340,000 active; AID 540267; in the data active means activity change below about -80%; inconclusive means between about -30% and that limit;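 further: parasites exposed to compound for two days anaerobically before the ATP read; on the % scale 0 is the no-effect control and ±100 the full control effect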
#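 Trophozoite viability was measured as ATP-dependent luminescence, read 15-30 min after reagent addition. Before that, parasites at 100 cells/well were exposed to compounds for 48 h, anaerobically, at 37 deg C.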
# MCF10A rerep: inducers of DNA re-replication in MCF 10A breast cells | MCF 10A DNA re-replication, Hoechst nuclear intensity, 48 h | Potency, µM (highest dose often 46.1 µM), for inactives: top-dose activity, positive = re-replication, actives largely listed as activators | 2.9% of 350,000 active; further: potency means the concentration at half of the fitted maximal effect; % of control where 0% means no effect; nearly all actives have a fitted effect of over 50% in size
# RORgamma inh: blocks mouse ROR gamma transcriptional activity | P51450 | Drosophila S2 Gal4-RORgamma UAS-luciferase reporter, 20 h | Potency, µM (titrated, usually from 53.6 µM), for the others: top-dose activity change, negative = inhibition, hits mostly inhibitors | 5.4% of 310,000 active; further: potency means the concentration at half of the fitted maximal effect; on the % scale 0 is the no-effect control and ±100 the full control effect; nearly all actives have a fitted effect of over 60% in size
# Target sequence (P51450 whole entry, looked up, the tested form may be a part): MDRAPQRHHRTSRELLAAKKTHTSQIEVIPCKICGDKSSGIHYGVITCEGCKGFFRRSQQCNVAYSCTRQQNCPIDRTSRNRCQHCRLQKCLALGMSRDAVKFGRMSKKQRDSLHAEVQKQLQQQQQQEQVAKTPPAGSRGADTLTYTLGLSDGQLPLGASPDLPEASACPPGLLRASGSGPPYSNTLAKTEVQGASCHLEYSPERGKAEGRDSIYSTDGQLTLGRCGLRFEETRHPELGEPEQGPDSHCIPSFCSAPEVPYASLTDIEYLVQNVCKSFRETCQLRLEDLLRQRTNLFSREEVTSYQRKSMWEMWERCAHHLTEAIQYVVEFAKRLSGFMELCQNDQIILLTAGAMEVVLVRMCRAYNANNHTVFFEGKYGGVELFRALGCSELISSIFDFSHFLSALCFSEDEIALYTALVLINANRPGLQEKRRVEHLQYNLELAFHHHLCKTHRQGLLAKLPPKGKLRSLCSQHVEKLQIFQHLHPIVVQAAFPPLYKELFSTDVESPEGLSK
#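 Luciferase reporter read in Schneider cells carrying Gal4-RORγ (mouse) and UAS-Photinus luciferase; cells given compound 1 h before 700 uM copper sulfate induction, then incubated 20 h at ambient temperature.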
# Chronic BCR inh: blocks chronic active B-cell receptor signaling | ABC-DLBCL IkBa-CBG/CBR reporter, luminescence ratio, 4 h | 0.05% of 340,000 active | AID 493014 | Potency, µM (doses to about 46.1 µM), for inactives: top-dose activity change, negative = inhibition, actives largely listed as inhibitors; active means well fitted inhibition curve with a large enough effect in the signal ratio, with a control signal flat, not every such curve was filed as active; inconclusive means small, poorly fitted or top-dose-only effect, or effect the other way, or a change in a side signal; the % refers to the signal ratio;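 further: potency means the concentration at half of the fitted maximal effect; plate controls were basal doxycycline-induced cells for no effect and cells given 10 µM MG132 for full effect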
#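 Cell line TMD8 (human ABC DLBCL), stably expressing tet-inducible CBG68-IkBa fusion and CBR; IMDM/0.5% FBS; cpd up to 46 uM; dox induction, 4 h, 37C/5% CO2; dual luminescence; green/red ratio; MG132 control.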
# Gal4-VP16 FLuc: Gal4-VP16 reporter inhibition counter-screen; Drosophila S2 Gal4-VP16 UAS-luciferase, luminescence, 20 h; Potency, µM (top dose mostly 53.6 µM), inactives show at the highest dose activity, negative = inhibition, usual class: inhibitors; 3.5% of 310,000 active;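 further: Gal4-VP16 expression switched on by copper sulfate through the metallothionein promoter; potency means the concentration at half of the fitted maximal effect; on the % scale 0 is the no-effect control and ±100 the full control effect; nearly all actives have a fitted effect of over 50% in size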
# * hit, by the source's call; ? = inconclusive; / = no result shown; [ ] = dose if it differs, or a comment. Unless noted, the call rests on the fitted dose curve; in most records, active means well fitted curve in the direction sought with a large enough effect; inconclusive means small, poorly fitted or top-dose-only effect, or another doubt; inactive means no such curve, though single readings can be large; an effect the other way counts as inactive or inconclusive.
SMILES,SW480 rerep,Giardia kill,MCF10A rerep,RORgamma inh,Chronic BCR inh,Gal4-VP16 FLuc
Brc1cccc(C2Nc3cccc4cccc(c34)N2)c1,3%,-10,-16%,/,-3%,/
Cc1cc2c(c(=O)o1)C(CCC1CCCCC1)C(C#N)=C(N)O2 (stereo not drawn),-97%,10,4%,1%,3%,7%
Cc1ccc(C)c(NC(=O)CCC(=O)N/N=C/c2cc([N+](=O)[O-])ccc2O)c1,?,-11,?,5.6µM*,?,?
CCOC(=O)c1cccc(C2=CC(=O)C[C@H](c3ccc(OC)cc3)C2)c1,3%,-1,?,/,-8%,/
COc1cc(OC)c(OC)cc1/C=N/n1c(COc2ccccc2)n[nH]c1=S,-12%,-28,-5%,-39%,?,-9%
CCN(CC)S(=O)(=O)c1cccc(C(=O)N/N=C/c2ccc([N+](=O)[O-])o2)c1,21µM*,-20,?,10µM*,?,?
CC1Cc2ccccc2N1C(=S)NC(=O)c1cccc(Br)c1 (stereo not drawn),18%,5,18%,1.1µM*,?,0.79µM*
OC1CCC(NC(=S)Nc2ccc(SC(F)F)cc2)CC1 (stereo not drawn),-5%,4,1%,-28%,0%,-2%
COc1ccc(OCC(=O)NNC(=S)NC(=O)C2CCCCC2)cc1,/,/,/,14µM*,0%,-11%
COc1ccc(OC)c(C2C=C(C34CC5CC(CC(C5)C3)C4)NC(=S)N2)c1 (stereo not drawn),?,-15,0%,3.2µM*,2%,3.2µM*
CS(=O)(=O)N(Cc1ccccc1F)c1ccccc1,-2%,-4,-15%,3%,-1%,-2%
COc1ccc(C(C)(C)C)cc1NC(=O)C1=CC=CN2CCS(=O)(=O)N=C12,0%,-2,2%,/,-3%,/
Cc1ccc(OCC(=O)N2N=C(C(F)(F)F)CC2(O)C(C)(C)C)cc1C (stereo not drawn),?,19,8.2µM*,-70%,?,?
CC(C)CNS(=O)(=O)c1ccc(CCC(=O)Nc2cc(Cl)ccc2Oc2ccccc2)cc1,7.3µM*,8,16%,37%,?,0%
CCOC(=O)c1ccc2nc(NC(C)=O)sc2c1,-13%,9,5%,?,-17%,5%
Cc1ccccc1NC(=O)CCC(=O)N/N=C/c1cc([N+](=O)[O-])ccc1O,?,12,?,4µM*,-1%,?
CCOc1cc(S(=O)(=O)N2CCCCC2)ccc1F,-2%,-4,2%,10%,8%,-2%
CN(C)c1ccc(NC(=O)/C=C/c2ccccc2Cl)cc1,7%,3,12%,0.056µM*,?,-10%
COc1ccc(/C=C2\CN(Cc3ccccc3)C/C(=C\c3ccc(OC)cc3OC)C2=O)c(OC)c1,?,-3,?,12%,6%,9%
CSCc1nnc(NC(=O)c2ccc(S(=O)(=O)N(C)C)cc2)o1,6%,13,18%,2µM*,-6%,5µM*
CCOC(=O)/C(=C/c1ccc(OC(=O)c2ccncc2)cc1)C(C)=O,-2%,-1,?,?,?,17%
CCOC(=O)c1sc(NC(=O)c2ccc(S(=O)(=O)N3CCOCC3)cc2)nc1-c1ccccc1,18µM*,28,6%,?,?,-6%
O=C(Nc1ccc2[nH]ccc2c1)c1ccc(F)cc1,2%,-83*,3%,11µM*,?,?
Cc1cc(C)cc(NC(=O)CCn2c(=O)c3cccn3c3ccccc32)c1,-13%,30,8.2µM*,6%,?,3%
Cc1cccc(-c2n[nH]c(=S)n2/N=C/c2ccc(C)o2)c1,-9%,14,-34%,?,6%,11µM*
SMILES,SW480 rerep,Giardia kill,MCF10A rerep,RORgamma inh,Chronic BCR inh,Gal4-VP16 FLuc
Cc1ccccc1C(=O)Nc1nnc(-c2ccc(F)cc2)o1,8%,-12,10%,1.3µM*,?,0.45µM*
COc1ccc(C(=O)NC(=S)N2CCCC2)cc1,-5%,-11,0%,-21%,-3%,-12%
CN1CCN(CC(O)COc2ccccc2)CC1 (stereo not drawn),-1%,-9,-2%,-24%,1%,-6%
Cc1occc1C(=O)N/N=C/C=C/c1ccccc1[N+](=O)[O-],-4%,-8,-3%,11µM*,?,?
CCCc1sc(N/N=C/c2ccccn2)nc1-c1ccc(Br)cc1,?,14,?,1.6µM*,?,1.4µM*
CCOC(=O)CS(=O)(=O)c1nc(-c2ccc(F)cc2)cc(C(F)(F)F)n1,21%,3,3.7µM*,5.6µM*,?,5µM*
CN1CCN(C(=S)SCC(=O)Nc2nc(-c3ccccc3)c(-c3ccccc3)o2)CC1,-108%,-4,12µM*,?,?,?
Cc1ccccc1CN1C(=O)c2ccccc2Sc2ccc(C(=O)N3CCOCC3)cc21,/,/,/,/,2%,/
O=C(NCC1CCCO1)c1ccc2nc(N3CCCCC3)sc2c1 (stereo not drawn),-9%,-30,7%,7.1µM*,?,?
N#C/C(=C\c1c[nH]c2ccccc12)C(N)=O,-6%,23,4%,5%,0%,-7%
COc1ccc2c3n([n+]([O-])c2c1)CCN=C3c1ccc(Cl)cc1,-6%[9.22 µM],?,-1%,/,-7%,/
CCOC(=O)CN1C(=O)CC(c2ccc([N+](=O)[O-])cc2)C1=O (stereo not drawn),-25%,?,0%,-36%,?,?
CN(C)Cc1cc2ccccc2c2c1COC2,2%,-6,11%,1%,0%,3%
COc1ccccc1CC(=O)Nc1ccon1,-8%,-16,17%,3%,?,-2%
COCCn1c(=O)[nH]c2cc(C(=O)N3CCN(c4cccc(C(F)(F)F)c4)CC3)ccc2c1=O,0%,0,?,?,0%,?
COC(=O)c1sc(NC(=S)NC(=O)c2cc(OC)c(OC)c(OC)c2)nc1C,-5%,-15,-5%,10µM*,-1%,-21%
COc1cccc(NC(=O)CN(C)C(=O)c2cc(-c3ccccc3)nn2-c2ccccc2)c1,-7%,11,0%,/,?,/

# From PubChem
